Bioassay records: PubChem BioAssay, National Center for Advancing Translational Sciences (NCATS)
Sampled rows, rich in hits. Any-hit rate of the full collection: about 21%.
SARS PLpro yeast = qHTS of Yeast-based Assay for SARS-CoV PLP. S. cerevisiae expressing SARS-CoV PLpro, growth rescue. Potency, µM (highest dose often 32.9 µM), for inactives: top-dose activity, positive = growth rescue, actives largely listed as activators. 0.19% of 330,000 active. AID 485353, 2010; calls by dose curve; further: potency means the concentration at half of the fitted maximal effect; 0% is about no effect; nearly all actives have a fitted effect of over 55% in size
NS1 function inh = qHTS Assay for Inhibitors of Influenza NS1 Protein Function | Potency, µM (top dose mostly 46.1 µM), without a hit: at the top dose activity, positive = more growth | 0.4% of 270,000 active; calls by dose curve; further: potency means the concentration at half of the fitted maximal effect; actives are rising curves; nearly all actives have a fitted effect of over 50% in size
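A cell-based growth assay was used: compounds that relieve NS1-induced slow growth of budding yeast raise OD600. Assay medium was yeast nitrogen base with ammonium sulphate and -URA supplement, pH 6.0, with 2% galactose.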
Pf growth 48h = Primary qHTS for delayed death inhibitors of the malarial parasite plastid, 48 hour incubation; P. falciparum luciferase growth in erythrocytes, 48 h; Potency, µM (series often up to 28.7 µM), without a hit: at the top dose activity change, negative = inhibition, usual class: inhibitors; 5.9% of 310,000 active; further: potency means the concentration at half of the fitted maximal effect; on the % scale 0 is the no-effect control and ±100 the full control effect
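Growth was read as firefly luciferase luminescence after a 48 h, 37 C, 5% CO2 exposure of compounds to reporter-bearing P. falciparum cultures (0.1% parasitemia, 2% hematocrit final) in Albumax-supplemented RPMI 1640.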
Pf growth 96h = Primary qHTS for delayed death inhibitors of the malarial parasite plastid, 96 hour incubation. P. falciparum luciferase reporter growth, 96 h. Potency, µM (titrated, usually from 28.7 µM), inactives show top-dose activity change, negative = inhibition, usual class: inhibitors. 6.9% of 320,000 active. AID 504834, 2011; further: potency means the concentration at half of the fitted maximal effect; on the % scale 0 is the no-effect control and ±100 the full control effect
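Erythrocytes infected with luciferase-expressing P. falciparum were dispensed at 2% hematocrit and 0.05% parasitemia (final), then incubated with compounds 96 hours at 37 C in 5% CO2. Luminescence after detection reagent addition reported growth.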
CHX counter = Cycloheximide Counterscreen for Small Molecule Inhibitors of Shiga Toxin; cell reporter, cycloheximide protein synthesis inhibition counterscreen; max response, %; 12% of 300,000 active; in the data active means max response mostly above about 13%, no sharp cut-off; inactive means mostly below about 14%; further: read at 38.3 µM for the half of the compounds with a filed dose; 0% is about no effect
Shiga toxin inh = A qHTS for Small Molecule Inhibitors of Shiga Toxin; Vero cells, Shiga toxin protein synthesis inhibition reporter; inhibition, % at 38.7 µM; 9.2% of 290,000 active; in the data active means inhibition mostly above about 28%, no sharp cut-off; inactive means mostly below about 43%; further: 0% is about no effect
Numbers without * were called inactive; ? = inconclusive; . = no result given; + = active, no number; [ ] = dose if it differs, or a comment. Unless noted, the call rests on the fitted dose curve; in most records, active means well fitted inhibition curve with a large enough effect; inconclusive means small, poorly fitted or top-dose-only effect, or another doubt; inactive means no such curve, though single readings can be large or run the other way.

SMILES	SARS PLpro yeast	NS1 function inh	Pf growth 48h	Pf growth 96h	CHX counter	Shiga toxin inh
O=C(Nc1ccc(Oc2cccc3ccccc23)cc1)c1ccco1	-39.3%	-149.7%	.	16.2%	29.4*	44.3
COc1ccc(-n2ccnc2SCC(=O)NCc2ccco2)c(OC)c1	2.5%	.	4.6%	14.2%	9.9	14.1
CNC(=S)N/N=C/c1ccc(-c2ccc(Cl)c([N+](=O)[O-])c2)o1	-1.2%	1.1%	?	-26.5%	5.2	27.7
COc1ccc(NC(=O)c2ccc([N+](=O)[O-])s2)c([N+](=O)[O-])c1	0.2%	.	47.2%	?	24.9	46.1*
FC(F)(F)c1cccc(-n2c(Cn3nnc4ccccc43)n[nH]c2=S)c1	-0.8%	-9.4%	?	?	-1.1	-11.8
COc1ccc(-c2cc(=O)oc3cc(OCC(=O)Nc4ccccn4)ccc23)cc1	2.0%	12.1%	37.1%	53.4%	26.3*	25.7*
O=C(CCC1CCCN(C(=O)c2ccc3c(c2)OCO3)C1)N1CCN(c2ccccn2)CC1 (configuration not stated)	1.7%	-2.8%	?	?	8.7	-3.9
COc1cccc(/C=C2\SC(=S)N(CCC(=O)N3CCCCC3CCO)C2=O)c1 (configuration not stated)	-10.3%	-6.0%	?	?	25.6	15.6
CCn1c(=O)cc(SCC(=O)NCc2ccco2)c2ccccc21	9.5%	1.2%	6.3%	?	9.0	10.0
COC(=O)c1c(C)[nH]c(C(=O)OCc2ccc(F)cc2)c1C	-1.9%	-0.6%	118.2%	193.1%	78.2*	133.9*
CN(C)S(=O)(=O)c1cccc2c1C(=O)c1ccccc1C2=O	9.8%	7.2%	11.7µM*	10.4µM*	-2.4	-7.0
CCS(=O)(=O)N1CCCC(C(=O)NCCc2ccc(OC)c(OC)c2)C1 (configuration not stated)	4.1%	-0.1%	-4.1%	0.4%	-0.8	7.9
CC1(C)CNC(=O)c2sc(NC(=O)c3ccccc3)nc2C1	-4.0%	.	55.6%	?	51.1*	109.5*
COc1cccc(/C=C2\N=C3CCCCCN3C2=O)c1	4.3%	10.8%	.	-8.0%	51.8*	106.4*
COc1ccc(C)cc1-n1[nH]nnc1=S	0.2%	-0.3%	-0.8%	17.5%	0.4	-18.7
CCOc1ccc(-c2csc(NC(=O)CSCC(=O)O)n2)c2ccccc12	-4.2%	.	17.1%	9.9%	6.0	-4.7
N#Cc1ccc(NC(=S)NC(=O)CCc2ccc(S(=O)(=O)N3CCOCC3)cc2)cc1	0.3%	.	15.5%[5.75 µM]	18.3%[5.75 µM]	-3.1	22.0
Cc1ccc(S(=O)(=O)NCCC(=O)NC2CCCCCC2)cc1	-4.8%	.	-5.6%	-4.6%	.	.
O=C(NNC(=O)c1sccc1-n1cccc1)c1ccc(Cl)cc1	1.9%	-0.4%	?	0.329µM*	-0.3	-7.8
O=C(CSc1ncccn1)NC(=O)Nc1ccc2c(c1)OCCO2	-0.5%	3.6%	154.8%	94.6%	34.6*	46.0*
Cc1cc(C(F)(F)F)n2nc(-c3cnn(C)c3C(F)(F)F)c(Cl)c2n1	5.1%	-3.0%	3.29µM*	?	-1.2	-20.2
CC1CC(C)CN(C(=O)CSC2=Nc3ccccc3C3=NC(Cc4c[nH]c5ccccc45)C(=O)N23)C1 (configuration not stated)	-0.5%	23.5%	.	5.22µM*	-2.4	-8.1
Cc1ccc(C(=O)NCCc2c[nH]c3ccccc23)s1	-2.3%	-4.3%	69.9%	110.7%	51.7*	85.4*
CC(C)c1ccc(-c2csc3ncnc(N4CCN(C)CC4)c23)cc1	0.5%	-0.8%	?	?	-3.8	-7.4
COc1ccc(CC(=O)Nc2ccc(C(C)=O)cc2)cc1	0.8%	2.0%	-24.8%	-15.1%	28.4*	44.6
SMILES	SARS PLpro yeast	NS1 function inh	Pf growth 48h	Pf growth 96h	CHX counter	Shiga toxin inh
COCCN(C(=O)CNC(=O)c1cccs1)C(C(=O)NC(C)(C)C)c1ccccc1 (configuration not stated)	0.9%	-0.6%	-7.8%	-12.5%	-4.7	-6.8
CCC(C)NC(=O)c1cc(-c2ccc(OC)cc2)on1 (configuration not stated)	-0.9%	?	.	37.2%	28.7*	66.4*
O=C1c2ccccc2C(=O)c2c(Nc3ccc4c5c(cccc35)C(=O)c3ccccc3-4)cccc21	.	0.6%	.	.	.	.
CC(=O)N1CC(=O)N=C1SCC(=O)Nc1nc(C)c(-c2ccccc2)s1	0.8%	.	-79.4%	-25.4%	33.1*	36.9*
CN(/N=C/c1cc(Br)cc(Br)c1O)c1ccccc1	-1.4%	-6.2%	29.5%	376.9%	5.6	-8.5
CCCCC[C@H](O)/C=C\[C@H]1[C@H](C/C=C\CCCC(=O)O)[C@@H](O)C[C@H]1O (tested in a mixture with another compound)	.	.	-6.7%[12.8 µM]	?	.	.
COc1ccc2c(c1)c(C(O)CN1CCC(Cc3ccccc3)CC1)c(C)n2C (configuration not stated)	-4.1%	10.3%	13.1µM*	10.4µM*	0.8	-12.2
CCNc1nc(NCC)n2c(SCC(=O)c3ccccc3Cl)nnc2n1	0.1%	3.2%	-24.6%	-20.4%	-1.1	-3.6
O=C(COC(=O)c1cccs1)NCc1ccc2c(c1)OCO2	-4.8%	-6.0%	5.0%	-12.3%	40.0*	68.7*
Cc1nc(NC(=O)C2CC3CCCC(C2)C3=O)sc1C (configuration not stated)	4.5%	5.1%	75.9%	206.2%	47.0*	+
O=C(N/N=C/c1ccsc1)c1ccc2ccccc2n1	-10.9%	-2.9%	0.0%	6.4%	40.7*	73.8*
CCn1c(SCC(=O)NNC(=O)Cc2ccccc2)nnc1-c1ccncc1	1.8%	0.3%	1.47µM*	0.329µM*	-3.5	-4.7
O=C(Cn1ccc(NC(=O)OCc2ccccc2)nc1=O)NCc1ccc2[nH]ccc2c1	6.0%	.	1.3%	-0.1%	.	.
CC(=O)Nc1ccc(-c2csc(N3CCC(C(N)=O)CC3)n2)cc1	.	.	?	-4.7%	.	.
CC(C)(C)c1ccc(C(CC(=O)O)NC(=O)Cc2ccc(Cl)cc2)cc1 (configuration not stated)	-0.4%	12.8%	-20.6%	63.0%	-3.1	-5.1
Cc1cccc(C)c1NC(=S)/N=C/N(C)C	-0.6%	-2.0%	-0.8%	22.3%	-2.1	26.4
Cc1ccc(NC(=O)[C@@H]2CCCN2S(=O)(=O)c2ccc(Cl)cc2)cc1	-5.7%	.	.	.	.	.
CCn1c(SCC(=O)NNC(=O)c2ccccc2)nnc1-c1ccncc1	1.3%	4.8%	-2.8%	?	-2.8	-7.8
COCc1cc(C)nc(SCC(=O)Nc2ccc(C)c(C)c2)c1C#N	-1.6%	-5.7%	92.7%	23.5%	43.9*	97.8*
Cc1cccc(NC(=O)c2ccc([N+](=O)[O-])o2)n1	-7.0%	-33.0%	?	10.4µM*	24.5*	32.9
CCCCCc1ccc(CC(=O)O)cc1	-24.4%	-226.0%	10.3%	9.28µM*	10.0	5.0
C=C(C)CSc1nc2c(cc1C#N)CCC2	-0.6%	-65.6%	-2.8%	14.7µM*	-1.3	5.1
Cc1ccc(NC(=S)N(CCCN2CCOCC2)Cc2ccco2)cc1	1.7%	1.6%	1.8%	11.7µM*	1.4	-8.4
Fc1cccc(Cl)c1Cc1noc(/C=C/c2ccccc2)n1	-16.1%	-3.3%	39.4%	61.6%	20.7*	148.5
